From PubChem BioAssay (NCATS)
Records with an inconclusive call do not appear. Unless noted, the call rests on the fitted dose curve; in most records, active means well fitted curve in either direction with a large enough effect (not every such curve was filed as active); inconclusive means small, poorly fitted or top-dose-only effect, or another doubt; inactive means flat fitted curve, though single readings scatter.

Legend:
[1] = AP1 Signaling Pathway (AID 357); conditions: ME-180 AP-1-bla reporter, EGF-induced, beta-lactamase ratio, 5 h; at 17.2 µM (top of the series) unless noted;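 further: ME-180 reporter cells stimulated with EGF at its EC50 level; on the % scale 0 is the no-effect control and ±100 the full control effect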
Procedure, shortened: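 AP-1-bla ME-180 cells, Opti-MEM + 0.5% dialyzed FBS, plated overnight 37 °C. Cpd titration + EC50 EGF, 5 h 37 °C. CCF4 2.5 h RT; ex 405, em 460/530 ratio → %activity, AC50.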

[2] = NFAT Signaling Pathway (AID 444); conditions: Jurkat NFAT-bla M1, carbachol, beta-lactamase ratio, 5 h; at 17.2 µM (top of the series) unless noted;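 further: carbachol stimulus at about its EC50 of 1 µM final; on the % scale 0 is the no-effect control and ±100 the full control effect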
Procedure, shortened: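 Jurkat cells carrying an NFAT-driven β-lactamase reporter and co-transfected muscarinic M1 receptor were treated with compound plus carbachol (1 uM final, an EC50 level) for 5 h at 37 °C. CCF4 loading followed for 1 h at RT; 460/530 nm ratio gave %activity.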

[3] = Stat Signaling Pathway (AID 446); conditions: ME-180 SIE beta-lactamase reporter, IL-6 stimulated, 5 h; at 17.2 µM (top of the series) unless noted;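 further: ME-180 cervical cancer cells given 40 pM IL-6 alongside compound; SIE-controlled beta-lactamase reporter measured as 460/530 nm FRET emission ratio; on the % scale 0 is the no-effect control and ±100 the full control effect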
Procedure, shortened: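 Reporter line: ME-180 cervical carcinoma, SIE-beta-lactamase. Treatment: compound with 40 pM IL-6, 5 hrs, 37 C, in low-serum OPTI-MEM with 10 mM HEPES pH 7.3. Detection: 460/530 nm fluorescence.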

[4] = target: Glucocorticoid receptor (Homo sapiens) (UniProt P04150); assay: GR-GFP Redistribution (AID 450;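 active means compounds whose dose series gives a full or clear partial fitted curve of increased nuclear translocation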; further: potency means the concentration at half of the fitted maximal effect)
Chain of Glucocorticoid receptor (Homo sapiens) (P04150 whole entry, looked up): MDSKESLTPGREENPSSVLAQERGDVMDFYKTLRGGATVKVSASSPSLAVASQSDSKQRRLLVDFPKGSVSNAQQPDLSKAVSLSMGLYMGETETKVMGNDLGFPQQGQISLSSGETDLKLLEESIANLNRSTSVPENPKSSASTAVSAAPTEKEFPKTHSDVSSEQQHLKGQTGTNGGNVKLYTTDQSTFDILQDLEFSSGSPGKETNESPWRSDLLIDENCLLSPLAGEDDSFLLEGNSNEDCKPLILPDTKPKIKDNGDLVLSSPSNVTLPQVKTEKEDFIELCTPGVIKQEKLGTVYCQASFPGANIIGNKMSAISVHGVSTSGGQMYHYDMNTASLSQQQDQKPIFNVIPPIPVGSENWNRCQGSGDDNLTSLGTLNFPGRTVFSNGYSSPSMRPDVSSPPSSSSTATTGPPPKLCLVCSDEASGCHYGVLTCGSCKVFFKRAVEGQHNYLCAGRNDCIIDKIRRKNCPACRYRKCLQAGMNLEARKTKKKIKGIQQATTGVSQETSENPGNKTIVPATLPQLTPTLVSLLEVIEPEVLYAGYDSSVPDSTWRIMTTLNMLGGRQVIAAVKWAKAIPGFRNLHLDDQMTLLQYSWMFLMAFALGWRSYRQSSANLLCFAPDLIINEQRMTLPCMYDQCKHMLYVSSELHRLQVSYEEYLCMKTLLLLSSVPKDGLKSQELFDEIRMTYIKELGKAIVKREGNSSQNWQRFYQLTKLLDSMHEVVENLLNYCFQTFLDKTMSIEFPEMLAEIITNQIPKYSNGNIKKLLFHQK

CC(C)CCNc1nc2c(cc1C#N)COC(C)(C)C2
inactive: activity change, negative = inhibition [1] -23.1% | activity change, negative = inhibition [2] 4.17% | activity, negative = inhibition [3] 4.4% | Potency [4] > 20.6 µM

CCCCc1nc2n[nH]c(N)c2c2c1CCCC2
inactive: activity change, negative = inhibition [1] 20.3% | activity change, negative = inhibition [2] 1.99% | activity, negative = inhibition [3] 7.03% | Potency [4] > 20.6 µM

c1cncc(-c2nnc3sc(-c4ccco4)nn23)c1
inactive: activity change, negative = inhibition [1] -2.13% | activity change, negative = inhibition [2] 4.1% | activity, negative = inhibition [3] -6.03% | Potency [4] > 20.6 µM

C=CCn1c(SCc2c(F)c(F)c(F)c(F)c2F)nc(O)cc1=O
inactive: activity change, negative = inhibition [1] 4.5% | activity change, negative = inhibition [2] 25.9% | activity, negative = inhibition [3] -10.5% | Potency [4] > 20.6 µM

C=CCc1c(C)nc(SCCC)[nH]c1=O
inactive: activity change, negative = inhibition [1] 2.81% | activity change, negative = inhibition [2] -9.46% | activity, negative = inhibition [3] -7.18% | Potency [4] > 20.6 µM

Cc1cc(=O)oc(C)c1C(=O)N1CCN(Cc2ccc3c(c2)OCO3)CC1
inactive: activity change, negative = inhibition [1] 6.44% | activity change, negative = inhibition [2] 17.1% | activity, negative = inhibition [3] 5.97% | Potency [4] > 20.6 µM

O=C(CCN1CCCCC1)Nc1cccc(Cl)c1
inactive: activity change, negative = inhibition [1] 7.3% | activity change, negative = inhibition [2] -23.2% | activity, negative = inhibition [3] -0.895% | Potency [4] > 20.6 µM

Cc1ccc(S(=O)(=O)/C(C#N)=C/c2c(N3CCN(C)CC3)nc3ccccn3c2=O)cc1
inactive: activity change, negative = inhibition [1] -12.9% | activity change, negative = inhibition [2] -5.08% | activity, negative = inhibition [3] 1.8% | Potency [4] > 20.6 µM

COC(=O)CSc1ncnc2c1sc1nc(-c3ccco3)c3c(c12)CC(C)(C)OC3
inactive: activity change, negative = inhibition [1] -2.46% | activity change, negative = inhibition [2] -26.7% | activity, negative = inhibition [3] -10.8% | Potency [4] > 20.6 µM

O=C(Nc1cccnc1)c1cccnc1
inactive: activity change, negative = inhibition [1] 11.7% | activity change, negative = inhibition [2] -7.91% | activity, negative = inhibition [3] 4.68% | Potency [4] > 20.6 µM

CCn1c(SCC(=O)NCc2ccco2)nnc1-c1ccc(N)cc1
inactive: activity change, negative = inhibition [1] 0.344% | activity change, negative = inhibition [2] 16.3% | activity, negative = inhibition [3] -0.962% | Potency [4] > 20.6 µM

COC(=O)c1c(C)[nH]c(C(=O)OCc2ccc(F)cc2)c1C
inactive: activity change, negative = inhibition [1] 14.7% | activity change, negative = inhibition [2] 5.66% | activity, negative = inhibition [3] -8.92% | Potency [4] > 20.6 µM

O=C(c1cccc(Cl)c1)N1CCN(C(=O)c2ccccc2F)CC1
inactive: activity change, negative = inhibition [1] -14.3% | activity change, negative = inhibition [2] 0.199% | activity, negative = inhibition [3] -11.1% | Potency [4] > 20.6 µM

CC(C)C1Cc2c(C#N)c(N)sc(=S)c2CO1 (stereo unspecified)
inactive: activity change, negative = inhibition [1] -19.3% | activity change, negative = inhibition [2] -23.4% | activity, negative = inhibition [3] 1.85% | Potency [4] > 20.6 µM

COc1ccc(N/C(=N\c2nc(C)cc(C)n2)NC(=O)C(C)C)cc1OC
inactive: activity change, negative = inhibition [1] -12.4% | activity change, negative = inhibition [2] 21.2% | activity, negative = inhibition [3] -1.06% | Potency [4] > 20.6 µM

COc1cc(C2NC(=O)NC(C)=C2C(=O)Nc2cccc(C)c2C)cc(OC)c1OC (stereo unspecified)
inactive: activity change, negative = inhibition [1] 2.82% | activity change, negative = inhibition [2] 10.2% | activity, negative = inhibition [3] -2.31% | Potency [4] > 20.6 µM

O=C1OC(Nc2ccc(Br)cn2)c2ccccc21 (stereo unspecified)
inactive: activity change, negative = inhibition [1] 12.2% | activity change, negative = inhibition [2] 16.3% | activity, negative = inhibition [3] 3.14% | Potency [4] > 20.6 µM

CC(=O)OCc1c(COC(C)=O)[n+](=O)c2ccccc2n1[O-]
inactive: activity change, negative = inhibition [1] 8.53% | activity change, negative = inhibition [2] -3.2% | activity, negative = inhibition [3] 0.487% | Potency [4] > 20.6 µM

O=C1C=C(NCCNc2c(F)c(F)c(CO)c(F)c2F)CCC1
inactive: activity change, negative = inhibition [1] -0.699% | activity change, negative = inhibition [2] -5.54% | activity, negative = inhibition [3] 2.13% | Potency [4] > 20.6 µM

CCOc1ccc(-n2c3nc4ccccc4nc3c3c(=O)n(Cc4ccco4)cnc32)cc1
inactive: activity change, negative = inhibition [1] -1.51% | activity change, negative = inhibition [2] -9.2% | activity, negative = inhibition [3] -2.34% | Potency [4] > 20.6 µM

O=C(Nc1nnc(SCc2ccccc2F)s1)c1ccco1
inactive: activity change, negative = inhibition [1] -5.32% | activity change, negative = inhibition [2] 11.2% | activity, negative = inhibition [3] -4.78% | Potency [4] > 20.6 µM

CN(CCOC(=O)c1ccc2c(c1)OCCO2)Cc1ccccc1
inactive: activity change, negative = inhibition [1] 17.7% | activity change, negative = inhibition [2] -3.33% | activity, negative = inhibition [3] -4.47% | Potency [4] > 20.6 µM

COc1ccccc1N(O)C1CC(=O)N(c2ccc(Br)cc2)C1=O (stereo unspecified)
inactive: activity change, negative = inhibition [1] -7.13% | activity change, negative = inhibition [2] -6.72% | activity, negative = inhibition [3] -0.749% | Potency [4] > 20.6 µM

CCOC(=O)c1c(C)[nH]sc1=S
inactive: activity change, negative = inhibition [1] 4.4% | activity change, negative = inhibition [2] -1.05% | activity, negative = inhibition [3] -4.25% | Potency [4] > 20.6 µM

C=CCN(C(=O)CCC(=O)O)C1CC(=O)N(c2ccc(OCCC)cc2)C1=O (stereo unspecified)
inactive: activity change, negative = inhibition [1] 3.6% | activity change, negative = inhibition [2] -2.1% | activity, negative = inhibition [3] -6.77% | Potency [4] > 20.6 µM

O=C1C(=O)N(Cc2cccnc2)C(c2ccccn2)/C1=C(/O)c1ccc(F)cc1 (stereo unspecified)
inactive: activity change, negative = inhibition [1] 10.7% | activity change, negative = inhibition [2] 3.79% | activity, negative = inhibition [3] 0.323% | Potency [4] > 20.6 µM

CCSc1nnc(N(CCC(=O)O)CCC(=O)O)s1
inactive: activity change, negative = inhibition [1] 2.21% | activity change, negative = inhibition [2] 5.3% | activity, negative = inhibition [3] -4.16% | Potency [4] > 20.6 µM

CN1CCN(c2ncnc3c2[nH]c2ccc(F)cc23)CC1
inactive: activity change, negative = inhibition [1] 7.75% | activity change, negative = inhibition [2] -5.03% | activity, negative = inhibition [3] 11.7% | Potency [4] > 20.6 µM

CCC(=O)Nc1ccc(-c2nnc(SCC(=O)NCC3CCCO3)n2C)cc1 (stereo unspecified)
inactive: activity change, negative = inhibition [1] -2.29% | activity change, negative = inhibition [2] -1.98% | activity, negative = inhibition [3] 1.52% | Potency [4] > 20.6 µM
